The whole screen tested about 320,000 compounds, of which about 1,300 (0.41%) were called active. Another 3% or so got no clear call; they are omitted. The rule behind the calls is not given here. Only a sample is shown. Measured potencies and affinities stand elsewhere.
Assay: growth inhibition of non-replicating M. tuberculosis (AID 488890);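 note: plate controls were DMSO cells for no effect and high antibiotic wells for full effect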
Settings: Mycobacterium tuberculosis non-replicating, at 25 µM, stronger effect = higher value

SMILES | inhibition
CN(Cc1ccccc1)C(=O)COC(=O)C1CCN(S(=O)(=O)c2ccc(Cl)c(C(F)(F)F)c2)CC1 | -14.1%
CC1CCN(C(=O)C2CCC(CNc3c(N4CCCCC4)c(=O)c3=O)CC2)CC1 (stereo unspecified) | 15.8%
O=Cc1cn(-c2ccccc2)nc1-c1ccc(F)cc1 | 1.85%
Cc1ccc(-n2cc(CNCCN3CCOC3=O)c(-c3ccc(F)cc3)n2)cc1 | 26.6%
COc1ccc(-c2nn(-c3ccccc3F)cc2CNCCn2nc(C)cc2C)cc1 | 52.6%
OCc1cn(-c2ccccc2)nc1-c1ccc(-c2nn(-c3ccccc3)cc2CO)cc1 | -3.64%
O=C(c1ccc2oc(Cc3ccc(Cl)cc3)nc2c1)N1CC[C@H](O)C1 | -2.21%
CC#CCN(Cc1ccco1)C(=O)c1ccc(OC2CCN(Cc3ccccn3)CC2)cc1 | 10.1%
COc1ccc(/C=C(/C#N)C(=O)Nc2cccnc2)cc1OC | -2.65%
C#CCOCCOCCOCCNc1nc(N2CCN(C(=O)C([C@@H](C)CC)n3cc(C(N)CC(C)C)nn3)CC2)nc(N2CCN(C(=O)[C@H](CCC(=O)O)n3cc(C(N)CC(C)C)nn3)CC2)n1 (stereo partly specified) | -10.1%
Cc1ccccc1N=C(NO)c1nonc1N | -6.6%
O=C(O)c1ccc(Cl)c(S(=O)(=O)Nc2cccc(C(=O)Nc3cccc(C(F)(F)F)c3)c2)c1 | 26.6%
COc1cc(C=Nc2c(C)cc(C)cc2C)ccc1OC(C)=O | -9.04%
COc1cc(SC)ccc1C(=O)Nc1cccc(S(=O)(=O)NC2=NCCC2)c1 | 24.7%
O=c1c2cc(F)ccc2sn1-c1ccccc1 | 20.9%
Cc1ccc(C)c(-n2sc3ccc(F)cc3c2=O)c1 | -21.9%
Cc1ccc(S(=O)(=O)N2CCC(=O)N(C(CO)C(C)C)CC2)cc1 (stereo unspecified) | -0.84%
Cc1ccc(C(=O)c2ccc(C(F)(F)F)cc2)cc1 | 23.7%
CC(O)C(=O)N/N=C/c1ccccc1C(=O)O (stereo unspecified) | -1.19%
COc1ccc2[nH]c3c(Cl)ncnc3c2c1 | 66.1%
COc1ccc2c(c1)[nH]c1c(C)nccc12 | 0.33%
COc1ccc(NC(=O)C2CCCN(C(=O)c3ccc(Cl)cc3)C2)cc1Cl (stereo unspecified) | 5.35%
CCOc1ccc(CNC(=O)Cn2ccc3cc(S(=O)(=O)N4CCCC4)ccc32)cc1 | 9.09%

SMILES | inhibition
CC(NC(=O)Cc1ccsc1)c1ccc(F)cc1 (stereo unspecified) | 3.93%
COc1ccc(Br)c(C(=O)N2CCN(S(=O)(=O)/C=C/c3ccccc3)CC2)c1 | 17.6%
CCc1ccc(N2CC(C(=O)Nc3ccc(S(=O)(=O)NCC4CCCO4)cc3)CC2=O)cc1 (stereo unspecified) | -5.44%
O=Cc1cn(-c2ccccc2)nc1-c1ccccc1 | -1.35%
S=c1[nH]nc(-c2cccs2)n1/N=C/c1cn(-c2ccccc2)nc1-c1cccs1 | -1.62%
NC(=O)N/N=C/c1cn(-c2ccccc2)nc1-c1cccs1 | 8.14%
CC1(C)CC(=O)C(=Cc2cn(-c3ccccc3)nc2-c2ccccc2)C(=O)C1 | 44.3%
Cc1nc2ccccc2c(=O)n1/N=C/c1cn(-c2ccccc2)nc1-c1cccs1 | 3.43%
O=C(N/N=C/c1cn(-c2ccccc2)nc1-c1cccs1)c1ccccc1F | 3.19%
Cc1ccc(/C=C2\SC(=S)N(CCC(=O)Nc3cccnc3)C2=O)cc1 | 2.99%
Cc1ccc(CN2CC(C(=O)N3CCN(c4ccccc4O)CC3)CC2=O)cc1 (stereo unspecified) | 5.09%
COc1ccc2cc3cc(C(=O)N4CCN(c5ccccn5)CC4)oc3nc2c1 | 15.3%
CCOc1cc(/C=C/C(=O)N(CC)CC(=O)NCc2cccs2)cc(Cl)c1OC | 11.9%
COc1ccccc1Cn1nnc2c(=O)[nH]c(C3CCN(C(=O)c4ccccc4Cl)CC3)nc21 | 33.2%
CC(=O)Nc1ccc(-c2csc(NC(=O)CCNC(=O)c3ccco3)n2)cc1 | 1.09%
O=C(COC(=O)CCS(=O)(=O)c1ccc(Cl)cc1)NCCc1ccc(Cl)cc1Cl | 21.4%
COC(=O)c1cc(Br)c(=O)n(Cc2ccc(C(=O)O)cc2)c1 | -0.84%
COC(=O)c1ccc(Cn2cc(C(F)(F)F)ccc2=O)cc1 | 69.9%
C[C@H](CO)N1C[C@H](C)[C@@H](CN(C)C(=O)NC2CCCCC2)Oc2c(NC(=O)Cc3ccccc3)cccc2C1=O | 17.9%
CN(CC(=O)Nc1ccc(F)c(F)c1)S(=O)(=O)c1cccs1 | 2.99%
CCN(C[C@H]1N[C@@](C)(C(=O)OC)[C@H]2C(=O)N(C)C(=O)[C@@H]12)S(=O)(=O)c1ccc(OC)cc1 | 9.25%
COC(=O)COc1ccccc1/C=C1/NC(=O)NC1=O | 5%
COC(=O)COc1ccccc1C(N)=O | 2.19%

SMILES | inhibition
CCC(CC)NC(=O)COc1ccc(OC)cc1C=O | -3.52%
COC(=O)COc1cc(Cl)c(C=O)cc1OC | 65.7%
COc1cccc(OC)c1C(=O)Nc1ccccc1C(=O)N1CCCCCC1 | 1.4%
NC(=O)CCN(C(=O)c1cccc(S(=O)(=O)N2CCc3ccccc32)c1)c1ccccc1 | 24.7%
COc1ccc(OCC(=O)Nc2ccncc2)cc1 | 67%
COc1cccc(OCC(=O)NNC(=O)c2cccs2)c1 | 88.2%
CCOc1ccc(CC(=O)Nc2nccs2)cc1 | 3.37%
C/C(=N\NC(=O)COc1ccc2ccccc2c1)c1cccs1 | 1.6%
CCOc1ccc(S(=O)(=O)N(C)c2ccc(OCC(=O)Nc3nccs3)cc2)cc1 | 20.7%
O=C(COc1ccc2ccc(=O)oc2c1)Nc1nccs1 | 9.82%
O=C(COc1ccccc1)Nc1nccs1 | 50.5%
O=C(COc1ccccc1)Nc1ccncc1 | 49.4%
CCc1cccc(OCC(=O)Nc2c[nH]c(=O)[nH]c2=O)c1 | -17.2%
COc1ccc(N2CC(NS(=O)(=O)c3cccs3)CC2=O)cc1 (stereo unspecified) | -13.6%
CCOc1ccc(NC(=O)CSc2nnc(C(C)C)n2CC)cc1 | 11.7%
CCn1cc(/C=C(\NC(=O)c2ccccc2F)C(=O)NCCCn2ccnc2)c2ccccc21 | 14.8%
COc1ccc(NC(=O)CSc2nc(-c3ccco3)nc3cc(=O)[nH]n23)cc1Cl | 14.5%
CCCN(Cc1nnc(-c2ccccc2Cl)o1)C(=O)c1ccc(C)c(S(=O)(=O)N2CCOCC2)c1 | -1.62%
CC(=O)C[C@@H](O)CC(=O)[C@@H]1OC(=O)CCCCCCCc2ccccc21 | 4.28%
Cc1ccc(C(=O)Nc2scc(-c3ccccc3)c2C(=O)O)cc1 | 67.7%
CCOC(=O)c1c(C)[nH]c(C=O)c1Cc1cccc(Cl)c1 | 22.5%
NC(=O)c1ccccc1NC(=S)NC(=O)c1ccc(Br)o1 | 13.4%
Cc1cc(OCC(=O)Nc2ccncc2)c(C)cc1Br | 68%

SMILES | inhibition
O=C(CNc1ccc2ccccc2c1)N/N=C/c1ccccn1 | 56.7%
Cc1ccc(OCC(=O)Nc2ccncc2)cc1 | 76.7%
Cc1cc(OCC(=O)Nc2ccncc2)cc(C)c1Br | 62.5%
O=C(COc1ccc([N+](=O)[O-])cc1)N/N=C/c1ccccn1 | 64.7%
Cc1cc(C)cc(OCC(=O)Nc2ccncc2)c1 | 2.54%
COC(=O)COc1ccc(/C=N/NC(=O)c2ccc(N(Cc3ccccc3)S(C)(=O)=O)cc2)cc1 | 64.2%
CCn1c(SCc2cccnc2)nnc1-c1c[nH]c2ccccc12 | -5.65%
CC(=O)N1CCCc2cc(S(=O)(=O)NCCC3=CCCCC3)ccc21 | 17.1%
CCOC(=O)c1ccc(CNCc2ccc(Br)cc2)cc1 | 43.5%
CC(=O)NCC(=O)OCC(=O)c1ccc(Br)cc1 | 27.9%
O=C(CCCCN1CCCCC1)c1ccccc1 | -7.7%
CC(C)Oc1ccc(OCCCN2CCCCCC2)cc1 | 35.7%
CC(C)COc1ccc(C(=O)OCCN2CCCCC2)cc1 | 13.8%
CCC(=O)c1ccc(OCC(O)CN2CCCCC2)cc1 (stereo unspecified) | 9.06%
O=C(CN1CCCCC1)c1ccc(OC(F)F)cc1 | -4.47%
COc1ccc(C(=O)CN2CCCCC2)cc1 | -2.71%
O=C(CCN1CCCCC1)Nc1ccccc1 | -3.98%
COc1ccc(C(=O)OCCN2CCCCC2)cc1 | 4.85%
COCCC1CCCCN1C(=O)c1cc(COc2ccc(C)nc2)on1 (stereo unspecified) | -7.63%
Cc1csc(=Nc2c(C)n(C)n(-c3ccccc3)c2=O)n1Cc1ccccc1 | -1.63%
NC(=O)c1ccsc1NC(=O)COC(=O)c1ccc(Cl)c(N)c1 | -0.17%
COc1ccc(C)cc1NC(=O)CCC(=O)Nc1nnc(C2CCCCC2)s1 | 0.87%
CCN(CC1CCCN(CCc2cccc(OC)c2)C1)C(=O)c1ccoc1C (stereo unspecified) | -3.45%

SMILES | inhibition
Cc1cc(NC(=O)CSc2nnc(-c3ccc(S(=O)(=O)N4CCCC4)cc3)n2C)no1 | -6.04%
O=C(Nc1cc(S(=O)(=O)N2CCCCCC2)ccc1OCC(F)(F)F)c1cnccn1 | 9.9%
Cn1c(=O)[nH]c2nncnc2c1=O | 12.4%
CCCCn1c(N)c(N(CCC(C)C)C(=O)COC(=O)c2cccnc2Cl)c(=O)[nH]c1=O | 17.4%
CC(=O)Nc1ccc(S(=O)(=O)NCC(=O)NCCc2ccc(S(N)(=O)=O)cc2)cc1 | -0.25%
O=C(N=C1N=C2C=CC(Br)=CN2Cc2ccccc21)c1ccc([N+](=O)[O-])cc1[N+](=O)[O-] | 61.8%
CCOc1ccc(OCCN2CCCCC2)cc1 | 8.17%
CCOc1ccc(NC(=O)CCN2CCCCC2)cc1 | -37.2%
O=C(CSc1nnc(Cn2nnc3ccccc32)o1)Nc1cccc(Cl)c1 | 3.51%
N#CCO/N=C(\c1ccccc1)c1ccncc1 | 0.55%
O=c1oc2ccccc2c(Nc2ccc(O)cc2)c1[N+](=O)[O-] | 35.3%
O=c1oc2ccccc2c(Nc2cccc3ccccc23)c1[N+](=O)[O-] | 21.2%
COc1ccc(S(=O)(=O)N2CCN(C)CC2)cc1C | 0.44%
N#Cc1ccsc1NC(=O)C1CC(=O)N(Cc2ccccc2)C1 (stereo unspecified) | 50.7%
Cc1nn(CC(=O)N2CCc3ccccc3C2)c(C)c1Cl | 10.6%
CCOC(=O)c1c(NC(=O)CCN2CCOCC2)sc(C)c1-c1ccccc1 | 55.4%
CCOC(=O)c1c(NC(=O)CN2CCOCC2)sc(C(=O)NC)c1C | -15.7%
O=C(Nc1ncc2c(n1)-c1ccccc1OC2)c1ccccc1Cl | 13.6%
O=C(Nc1ncc2c(n1)-c1ccccc1OC2)c1ccc(Cl)cc1 | 75.5%

From PubChem BioAssay AID488890 (Southern Research Specialized Biocontainment Screening …, 2010)
